In the library only some 3.6% were active in any assay of this set; here they are far more common.
TGFb inhibitor = qHTS for Inhibitors of TGF-b. HepG2 CAGA-GFP TGF-b/SMAD3 reporter, GFP fluorescence, 18 h; TGF-beta stimulated, 500 pg/mL final. Potency, µM (titrated, usually from 46.1 µM), without a hit: at the highest dose activity, negative = inhibition, most hits filed as inhibitors. hit rate 1.2% among 410,000; note: % is set by controls: 0 for no effect and ±100 for the full control effect; nearly all actives have a fitted effect of over 65% in size
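Smad-responsive CAGA-GFP expression was quantified in HEPG2 cells exposed to compounds and 500 pg/mL final TGF-beta for 18 h at 37 degrees C; unstimulated wells defined full inhibition.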
A549 tox = Nrf2 qHTS screen for inhibitors: counterscreen for cytotoxicity; A549 ARE-Fluc cells, CellTiter-Fluor viability, 18-24 h; Potency, µM (doses to about 46 µM), for inactives: at the highest dose activity change, negative = cytotoxicity, actives largely listed as inhibitors; hit rate 0.16% among 390,000; note: % is set by controls: 0 for no effect and ±100 for the full control effect
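A549 ARE-Fluc cells in 5% FBS OPTI-MEM, 5000 cells/well, rested 2 h then exposed to compounds in concentration-response for 18-24 h at 37 °C. Viability by CellTiter-Fluor fluorescence (Ex 405/Em 525) after 30 min; luciferase luminescence (BugLite, 15 min, RT) read afterwards.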
Nrf2 block = Nrf2 qHTS screen for inhibitors; Potency, µM (doses to about 46 µM), without a hit: top-dose activity change, negative = inhibition, hits mostly inhibitors; hit rate 2.1% among 360,000; A549 ARE-Fluc reporter, luciferase luminescence, 18-24 h; AID 504444, 2011; note: % is set by controls: 0 for no effect and ±100 for the full control effect; nearly all actives have a fitted effect of over 60% in size
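Two sequential reads on A549 ARE_Fluc cells exposed to compound for 18-24 h: a CellTiter-Fluor fluorescence read for viability, then a luciferase luminescence read for Nrf2/ARE activity.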
HepG2 viability = qHTS for Inhibitors of TGF-b: Cytotox Counterscreen; HepG2 CAGA-GFP viability, ATP luminescence, 18 h; Potency, µM (series often up to 46.1 µM), for inactives: at the highest dose activity change, negative = cytotoxicity, usual class: cytotoxic; hit rate 0.76% among 410,000
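CellTiter-Glo luminescence gave cytotoxicity after 18 hours at 37 degrees C. The cells were HepG2 CAGA-GFP in 1% FBS DMEM, stimulated with 500 pg/mL TGF-beta after compound addition. %Activity was normalised to no-cell wells (complete cell-killing) and DMSO (no toxicity), and curves were fitted and classified.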
Nrf2 ARE act = qHTS of Nrf2 Activators | AREc32 ARE-luciferase reporter (MCF7-derived line), luminescence, 24 h | Potency, µM (titrated, usually from 46.1 µM), inactives show at the highest dose activation, hits mostly activators | hit rate 0.31% among 410,000; note: % of control where 0% means no effect; nearly all actives have a fitted effect of over 65% in size
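ARE activation measured as luciferase luminescence (Steady-Glo, 30 min RT) in AREc32_Fluc cells after 24 hr compound exposure at 37 deg C, 5% CO2; cells seeded overnight at 1000/well in OPTI-MEM, 5% FBS.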
Active calls of the source: *. Calls come from the whole dose curve; as a rule, active = well fitted curve in the direction sought with a large enough effect; inconclusive = small, poorly fitted or top-dose-only effect, or another doubt; inactive = no such curve, though single readings can be large; an effect the other way counts as inactive or inconclusive. Potency is the fitted concentration of half-maximal effect.

What do the screens show for `Cn1c(=O)oc2cc(S(=O)(=O)N3CCCC(C(=O)N4CCN(c5cccc(Cl)c5)CC4)C3)ccc21` (stereo not given)?
TGFb inhibitor: inconclusive; A549 tox: -0.2%; Nrf2 block: 18.4µM*; HepG2 viability: 1.4%; Nrf2 ARE act: -1.1%

Results for Cc1ccc(N2C(=O)NC(=O)/C(=C\c3cccn3C(C)(C)C)C2=O)cc1 ?
TGFb inhibitor: -1.8%; A549 tox: -3.8%; Nrf2 block: 6.0%; HepG2 viability: -0.9%; Nrf2 ARE act: 0.4%

Results for C=CCn1c(O)c(C=Nc2ccc(N(CC)CC)cc2)c(=O)[nH]c1=O ?
TGFb inhibitor: -0.9%; A549 tox: -10.8%; Nrf2 block: 3.26µM*; HepG2 viability: -7.5%; Nrf2 ARE act: 5.4%

Results for CCC(C)C1NC(=O)C2CCCN2C(=O)C(CC(C)C)OC(=O)CCNC(=O)C(C)N(C)C(=O)C(C(C)C)N(C)C1=O (stereo not given) ?
TGFb inhibitor: -13.4%; A549 tox: 8.2µM*; Nrf2 block: 5.17µM*; HepG2 viability: -37.0%; Nrf2 ARE act: 4.0%

Results for O=C(C1CCCN(S(=O)(=O)c2cccc3nsnc23)C1)N1CCN(c2cccc(Cl)c2)CC1 (stereo not given) ?
TGFb inhibitor: inconclusive; A549 tox: -15.5%; Nrf2 block: 20.6µM*; HepG2 viability: -9.0%; Nrf2 ARE act: -0.5%

How did O=C(COc1ccccc1Cl)N1CCCC(N2CCN(c3ccc(F)cc3)CC2)C1 (stereo not given) do in these assays?
TGFb inhibitor: -25.1%; A549 tox: 0.4%; Nrf2 block: 1.0%; HepG2 viability: -16.8%; Nrf2 ARE act: -0.5%

Results for Cc1ccc(S(=O)(=O)N2CCCC(C(=O)N3CCC4(CC3)OCCO4)C2)cc1 (stereo not given) ?
TGFb inhibitor: inconclusive; A549 tox: 13.4%; Nrf2 block: 1.8%; HepG2 viability: -7.3%; Nrf2 ARE act: 0.2%

Results for C=Cn1ccnc1P(=S)(c1ccccc1)c1nccn1C=C ?
TGFb inhibitor: -9.7%; A549 tox: -1.7%; Nrf2 block: inconclusive; HepG2 viability: 11.5%; Nrf2 ARE act: -0.9%

What do the screens show for `COC(=O)C1=C(c2ccc(OCc3ccccc3)cc2)C[C@@H]2CC[C@H]1N2C(=O)NCCCc1ccccc1`?
TGFb inhibitor: 6.3%; A549 tox: -18.5%; Nrf2 block: 14.6µM*; HepG2 viability: -14.7%; Nrf2 ARE act: 0.1%

How did CCOC(=O)C1(c2ccccc2)CCN(CCC(=O)Nc2ccc(F)cc2)CC1 do in these assays?
TGFb inhibitor: -28.6%; A549 tox: -12.4%; Nrf2 block: -2.1%; HepG2 viability: -51.8%; Nrf2 ARE act: 0.5%

How did CC12CCC(=O)C=C1CCC1C2CCC2(C)C(O)CCC12 (stereo not given) do in these assays?
TGFb inhibitor: 9.3%; A549 tox: -0.2%; Nrf2 block: -10.1%; HepG2 viability: -27.1%; Nrf2 ARE act: -0.5%

What do the screens show for `CC(C)C[C@H]1C(=O)N2CCC[C@H]2[C@]2(O)O[C@](NC(=O)C3C=C4c5cccc6[nH]c(Br)c(c56)C[C@H]4N(C)C3)(C(C)C)C(=O)N12` (stereo not given in full)?
TGFb inhibitor: -28.2%; A549 tox: inconclusive; Nrf2 block: 18.4µM*; HepG2 viability: -23.1%; Nrf2 ARE act: 7.6%

How did C[C@H](CO)N1C[C@H](C)[C@@H](CN(C)Cc2ccc(Cl)c(Cl)c2)Oc2c(NC(=O)c3ccncc3)cccc2C1=O do in these assays?
TGFb inhibitor: inconclusive; A549 tox: -8.3%; Nrf2 block: inconclusive; HepG2 viability: -14.7%; Nrf2 ARE act: 8.9%

Results for COc1ccc(Cl)cc1NC(=O)c1sc2nc3c(cc2c1N)N1CCC3CC1 ?
TGFb inhibitor: 21.2%; A549 tox: -0.3%; HepG2 viability: 1.5%; Nrf2 ARE act: 4.0%

How did Cn1c(=O)oc2cc(S(=O)(=O)N3CCCC(C(=O)NCc4ccccc4Cl)C3)ccc21 (stereo not given) do in these assays?
TGFb inhibitor: -2.8%; A549 tox: -4.1%; Nrf2 block: 0.6%; HepG2 viability: 4.1%; Nrf2 ARE act: -1.2%

How did COC(=O)C1=C(c2ccccc2OCc2ccccc2)C[C@@H]2CC[C@H]1N2C(=O)NCCc1ccc(F)cc1 do in these assays?
TGFb inhibitor: inconclusive; A549 tox: inconclusive; Nrf2 block: inconclusive; HepG2 viability: -3.0%; Nrf2 ARE act: 0.2%

How did O=[N+]([O-])c1ccc(C(c2ccc([N+](=O)[O-])cc2)c2ccc([N+](=O)[O-])cc2)cc1 do in these assays?
TGFb inhibitor: inconclusive; A549 tox: -23.8%; Nrf2 block: 23.1µM*; HepG2 viability: -20.6%; Nrf2 ARE act: 6.1%

What do the screens show for `Fc1ccc(CCNCc2ccc(Cl)c(Cl)c2)cc1`?
TGFb inhibitor: inconclusive; A549 tox: inconclusive; Nrf2 block: 11.6µM*; HepG2 viability: 12.6µM*; Nrf2 ARE act: 0.4%

Results for COC(=O)C1=C(c2cccc(OCc3ccccc3)c2)C[C@@H]2CC[C@H]1N2C(=O)NCCCc1ccccc1 ?
TGFb inhibitor: inconclusive; A549 tox: -17.4%; Nrf2 block: 20.6µM*; HepG2 viability: -7.1%; Nrf2 ARE act: -0.3%

Results for COC(=O)C1(C(=O)O)Cc2cc([N+](=O)[O-])ccc2N2CCCC21 (stereo not given) ?
TGFb inhibitor: -3.1%; A549 tox: inconclusive; Nrf2 block: -7.1%; HepG2 viability: -0.4%; Nrf2 ARE act: 0.2%

Results for CC(=O)C1C(N2CC2)CC2C3CCC4=CC(=O)CCC4(C)C3CCC21C (stereo not given) ?
TGFb inhibitor: -9.8%; A549 tox: 16.4µM*; Nrf2 block: -16.4%; HepG2 viability: -11.0%; Nrf2 ARE act: 0.8%

Results for O=C(Cc1ccc(S(=O)(=O)N2CCCC2)s1)N1CCN(c2ccc(F)cc2)CC1 ?
TGFb inhibitor: 1.0%; A549 tox: -12.0%; Nrf2 block: 18.4µM*; HepG2 viability: 3.5%; Nrf2 ARE act: -0.6%

What do the screens show for `C[N+]1(C)CCN(c2ccccc2)CC1`?
TGFb inhibitor: -9.7%; A549 tox: -1.7%; Nrf2 block: -17.7%; HepG2 viability: 7.1%; Nrf2 ARE act: -0.9%

Results for COC(=O)C1=C(c2cccc(OCc3ccccc3)c2)C[C@@H]2CC[C@H]1N2C(=O)NC1CCN(Cc2ccccc2)CC1 ?
TGFb inhibitor: inconclusive; A549 tox: inconclusive; Nrf2 block: -5.2%; HepG2 viability: 12.6µM*; Nrf2 ARE act: 5.2%

What do the screens show for `O=C(Cn1c(=O)oc2cc(S(=O)(=O)NCc3ccccc3)ccc21)NCc1ccc(F)cc1`?
TGFb inhibitor: inconclusive; A549 tox: 4.7%; Nrf2 block: 11.6%; HepG2 viability: -46.5%; Nrf2 ARE act: 0.8%

Assay outcomes (PubChem BioAssay)
